Test results published in PubChem BioAssay (NCATS).
Records with an inconclusive call do not appear. The source made the active and inactive calls. Unless noted, the call rests on the fitted dose curve; in most records, active means well fitted curve in the direction sought with a large enough effect; inconclusive means small, poorly fitted or top-dose-only effect, or another doubt; inactive means no such curve, though single readings can be large; an effect the other way counts as inactive or inconclusive.

What was measured:
[1] = P-glycoprotein substrates identified in KB-8-5-11 adenocarcinoma cell line, qHTS therapeutic library screen (AID 1346987); further: nearly all actives have a fitted effect of over 65% in size
Summary of the method: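 Steps: plate 500 KB-8-5-11 cells/well in DMEM + 10% FCS (colchicine removed); pin compounds in dose-response; incubate 72 h, 37 degree C, 5% CO2; add CellTiter-Glo, 5 min; read luminescence.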

[2] = Natriuretic polypeptide receptor (hNpr1) antagonism - Pilot counterscreen GloSensor control cell line (AID 1347045; calls by dose curve; further: series mostly up to about 38 µM; on the % scale 0 is the no-effect control and ±100 the full control effect)
Summary of the method: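 Luminescence was read before and 20 min after adding 50 uM SNP, which stimulates soluble guanylyl cyclase. The HEK293 cells expressing the GloSensor cGMP sensor had been preloaded with 2% reagent for 2 h and treated with compound.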

[3] = molecular target: Atrial natriuretic peptide receptor 1 (Homo sapiens) (UniProt P16066); assay: Natriuretic polypeptide receptor (hNpr1) antagonism - Pilot screen (AID 1347049; calls by dose curve;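 further: agonist-evoked cGMP luminescence read 20 min after hNppA addition; series mostly up to about 58 µM; on the % scale 0 is the no-effect control and ±100 the full control effect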)
Summary of the method: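 HEK293 cells expressing hNpr1 and GloSensor cGMP luciferase, 1500/well, loaded with 2% GloSensor reagent 2 h, compound 30 min at room temperature; luminescence read before and 20 min after 0.1 nM hNppA stimulation.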

[4] = molecular target: Atrial natriuretic peptide receptor 2 (Homo sapiens) (UniProt P20594); assay: Natriuretic polypeptide receptor (hNpr2) antagonism - Pilot subtype selectivity assay (AID 1347050; calls by dose curve; further: on the % scale 0 is the no-effect control and ±100 the full control effect)
Summary of the method: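 HEK293 cells expressing hNpr2 and a GloSensor cGMP luciferase sensor, 1500/well, preloaded 2 h with 2% GloSensor reagent, compound 30 min, then 1 nM hNppC for 20 min. Antagonism from luminescence after versus baseline pre-read; LOPAC in 1:5 titrations.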

[5] = NS1 protein of Zika virus - qHTS assay to identify small molecule inhibitors in human HEK 293 cells (AID 1347053);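 further: series mostly up to about 46 µM; plate controls were infected untreated cells for no effect and uninfected cells for full effect; nearly all actives have a fitted effect of over 55% in size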
Summary of the method: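 Inhibition of NS1 expression was scored in HEK 293 cells given compound 1 h ahead of MR766 virus (MOI = 0.5). Following 24 h at 37 C, two anti-NS1 antibodies generated a TR-FRET signal, scaled between uninfected and infected controls.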

[6] = molecular target: T1, Tyrosine-protein phosphatase non-receptor type substrate 1 (Homo sapiens) + Leukocyte surface antigen CD47 (Homo sapiens) (UniProt P78324+Q08722); assay: CD47-SIRPalpha protein protein interaction - LANCE assay qHTS validation (AID 1347057; active means well fitted curve in the direction sought with a large enough effect in the signal ratio, with a control signal flat, not every such curve was filed as active; the % refers to the signal ratio; further: series mostly up to about 38 µM; 0% is about no effect)
Summary of the method: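 First, His-tagged CD47 and Eu-labelled anti-His antibody met the compound for 30 min; next, site-specifically biotinylated SIRPalpha was added for 30 min; finally streptavidin-APC was added before reading the TR-FRET ratio.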

[7] = molecular target: T1, Tyrosine-protein phosphatase non-receptor type substrate 1 (Homo sapiens) + Leukocyte surface antigen CD47 (Homo sapiens); assay: CD47-SIRPalpha protein protein interaction - HTRF assay qHTS validation (AID 1347058; active means well fitted curve in the direction sought with a large enough effect in the signal ratio, not every such curve was filed as active; the % refers to the signal ratio;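 further: recombinant soluble extracellular CD47 with His tag and biotinylated SIRPalpha domains; series mostly up to about 38 µM; 0% is about no effect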)
Summary of the method: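 TR-FRET read (Ch1/Ch2 ratio) of soluble extracellular CD47 and Avi-biotinylated SIRPalpha domains in PBS pH 7.4 with 0.05% IGEPAL; 7-point compound titration. Sequential 30 min room-temperature steps; non-biotinylated SIRPalpha as control inhibitor.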

[8] = molecular target: T1, Tyrosine-protein phosphatase non-receptor type substrate 1 (Homo sapiens) + Leukocyte surface antigen CD47 (Homo sapiens); assay: CD47-SIRPalpha protein protein interaction - Alpha assay qHTS validation (AID 1347059);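 further: bead proximity luminescence from CD47 binding SIRPalpha after compound preincubation with SIRPalpha; on the % scale 0 is the no-effect control and ±100 the full control effect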
Summary of the method: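 Biotinylated Avi-tagged SIRPalpha (25 nM) preincubated 30 min with compound, then His-tagged CD47 (12.5 nM) added 30 min; AlphaScreen with Ni-NTA acceptor and streptavidin donor beads. PBS pH 7.4, 0.05% IGEPAL, room temperature; 7-point titrations.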

[9] = molecular target: Parathyroid hormone/parathyroid hormone-related peptide receptor (Homo sapiens) (UniProt Q03431); assay: qHTS for PTHR1 Agonists: Optimization Screen against the NCGC LOPAC library (AID 1347079);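 further: GloSensor cAMP luminescence in HEK-293 GP2 cells expressing human PTHR1 with IBMX; 0% is about no effect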
Summary of the method: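 Agonist readout: GloSensor cAMP luminescence, read after 15 min at room temperature. HEK-293-derived GP2 line carries PTHR1; compounds tested as a titration for 1 hr at 37C in presence of IBMX. M-PTH (1-15) served as control.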

[10] = qHTS for Inhibitors of the Functional Ribonucleoprotein Complex (vRNP) of Lassa (LASV) Arenavirus: LASV Primary Screen - GLuc reporter signal (AID 1347082; calls by dose curve; tested in HEK293 reporter line; further: series mostly up to about 57 µM; on the % scale 0 is the no-effect control and ±100 the full control effect; nearly all actives have a fitted effect of over 60% in size)
[11] = qHTS for Inhibitors of the Functional Ribonucleoprotein Complex (vRNP) of Lassa (LASV) Arenavirus: Viability assay - alamar blue signal for LASV Primary Screen (AID 1347083; calls by dose curve; tested in HEK293 reporter line; further: series mostly up to about 57 µM; on the % scale 0 is the no-effect control and ±100 the full control effect; nearly all actives have a fitted effect of over 80% in size)
[12] = qHTS for Inhibitors of the Functional Ribonucleoprotein Complex (vRNP) of Lymphocytic Choriomeningitis Arenaviruses (LCMV): Viability assay - alamar blue signal for LCMV Primary Screen (AID 1347085; calls by dose curve; tested in HEK293 reporter line; further: series mostly up to about 57 µM; on the % scale 0 is the no-effect control and ±100 the full control effect; nearly all actives have a fitted effect of over 80% in size)
[13] = molecular target: Nucleoprotein (Lymphocytic choriomeningitis virus (strain Armstrong)) (UniProt P09992); assay: qHTS for Inhibitors of the Functional Ribonucleoprotein Complex (vRNP) of Lymphocytic Choriomeningitis Arenaviruses (LCMV): LCMV Primary Screen - GLuc reporter signal (AID 1347086; calls by dose curve; further: series mostly up to about 57 µM; on the % scale 0 is the no-effect control and ±100 the full control effect; nearly all actives have a fitted effect of over 70% in size)
[14] = qHTS of pediatric cancer cell lines to identify multiple opportunities for drug repurposing: Primary screen for TC32 cells (AID 1347089); further: on the % scale 0 is the no-effect control and ±100 the full control effect; nearly all actives have a fitted effect of over 60% in size
Summary of the method: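 Luminescent ATP read-out (CellTiter-Glo) of metabolically active TC32 cells after 48 h exposure. Concentration-response curves came from 11-point (MIPE, 0.78 nM–46 µM) or 8-point (NPC, 0.59 nM–46 µM) primary titrations; follow-up used 11 points.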

[15] = qHTS of pediatric cancer cell lines to identify multiple opportunities for drug repurposing: Primary screen for DAOY cells (AID 1347090);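 further: series mostly up to about 46 µM; plate controls were DMSO for no effect and bortezomib for full effect; nearly all actives have a fitted effect of over 55% in size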
Summary of the method: (§1)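 Viability measured as metabolically active cells via CellTiter-Glo luminescence following 48 hours of compound exposure, 11-point dilutions in confirmatory testing. 500-1,000 cells/well plated 5 hours before dosing; controls were DMSO and 2.3 µM bortezomib.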

[16] = qHTS of pediatric cancer cell lines to identify multiple opportunities for drug repurposing: Primary screen for SJ-GBM2 cells (AID 1347091);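 further: plate controls were DMSO neutral control for no effect and bortezomib for full effect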
Summary of the method: as §1

[17] = qHTS of pediatric cancer cell lines to identify multiple opportunities for drug repurposing: Primary screen for A673 cells (AID 1347092); further: on the % scale 0 is the no-effect control and ±100 the full control effect; nearly all actives have a fitted effect of over 45% in size
Summary of the method: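 Cell viability of A673 measured by CellTiter-Glo ATP luminescence after 48 hours compound exposure. Dilution series spanned 0.78 nM to 46 µM (MIPE, 11-point) or 0.59 nM to 46 µM (NPC, 8-point); bortezomib 2.3 uM positive control.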

[18] = qHTS of pediatric cancer cell lines to identify multiple opportunities for drug repurposing: Primary screen for BT-37 cells (AID 1347094);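 further: series mostly up to about 57 µM; plate controls were DMSO for no effect and bortezomib for full effect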
Summary of the method: (§2)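 Plated cells (500-1,000 per well, growth media) were allowed to settle for 5 hours, treated with compound dilutions for 48 hours, then lysed with CellTiter-Glo for 15 min at room temperature before luminescence reading.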

[19] = qHTS of pediatric cancer cell lines to identify multiple opportunities for drug repurposing: Primary screen for NB-EBc1 cells (AID 1347095);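 further: plate controls were DMSO neutral control for no effect and bortezomib for full effect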
Summary of the method: as §2

[20] = qHTS of pediatric cancer cell lines to identify multiple opportunities for drug repurposing: Primary screen for SK-N-MC cells (AID 1347093);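 further: series mostly up to about 46 µM; plate controls were DMSO neutral control for no effect and bortezomib for full effect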
Summary of the method: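 Metabolically active cells were quantified by ATP-dependent luminescence (CellTiter-Glo, 15 min at room temperature) following 48 h treatment. Cells had been plated at 500-1,000 per well and settled for 5 h beforehand.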

Sequence of Atrial natriuretic peptide receptor 1 (Homo sapiens) (P16066 whole entry, looked up): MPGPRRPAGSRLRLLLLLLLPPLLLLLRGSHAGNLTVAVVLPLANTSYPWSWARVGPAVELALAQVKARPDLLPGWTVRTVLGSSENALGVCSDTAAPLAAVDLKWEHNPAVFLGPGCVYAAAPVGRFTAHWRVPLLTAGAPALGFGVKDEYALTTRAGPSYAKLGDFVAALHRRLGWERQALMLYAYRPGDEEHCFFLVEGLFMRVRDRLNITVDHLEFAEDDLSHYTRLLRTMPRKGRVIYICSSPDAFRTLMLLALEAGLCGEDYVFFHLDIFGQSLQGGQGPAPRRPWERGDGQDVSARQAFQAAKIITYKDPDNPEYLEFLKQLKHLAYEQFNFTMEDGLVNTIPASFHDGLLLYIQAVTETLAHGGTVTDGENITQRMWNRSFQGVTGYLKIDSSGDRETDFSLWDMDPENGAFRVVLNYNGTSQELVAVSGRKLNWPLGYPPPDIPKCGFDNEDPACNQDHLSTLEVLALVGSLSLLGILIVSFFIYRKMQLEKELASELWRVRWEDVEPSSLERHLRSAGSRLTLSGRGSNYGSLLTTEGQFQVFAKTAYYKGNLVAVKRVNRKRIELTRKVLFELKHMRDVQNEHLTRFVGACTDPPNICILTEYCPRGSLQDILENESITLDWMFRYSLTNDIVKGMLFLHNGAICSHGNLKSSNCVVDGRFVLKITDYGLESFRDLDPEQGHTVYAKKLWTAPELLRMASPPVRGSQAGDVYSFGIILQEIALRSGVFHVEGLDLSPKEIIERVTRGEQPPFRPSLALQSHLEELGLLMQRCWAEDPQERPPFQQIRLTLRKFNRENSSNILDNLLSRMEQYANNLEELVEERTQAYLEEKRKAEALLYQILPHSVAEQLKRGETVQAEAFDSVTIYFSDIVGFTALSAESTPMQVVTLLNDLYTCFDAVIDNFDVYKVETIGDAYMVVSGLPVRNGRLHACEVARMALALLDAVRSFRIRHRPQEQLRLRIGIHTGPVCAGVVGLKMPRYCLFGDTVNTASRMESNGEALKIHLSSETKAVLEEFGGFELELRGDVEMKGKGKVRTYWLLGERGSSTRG
T1 sequence (P78324 whole entry, looked up): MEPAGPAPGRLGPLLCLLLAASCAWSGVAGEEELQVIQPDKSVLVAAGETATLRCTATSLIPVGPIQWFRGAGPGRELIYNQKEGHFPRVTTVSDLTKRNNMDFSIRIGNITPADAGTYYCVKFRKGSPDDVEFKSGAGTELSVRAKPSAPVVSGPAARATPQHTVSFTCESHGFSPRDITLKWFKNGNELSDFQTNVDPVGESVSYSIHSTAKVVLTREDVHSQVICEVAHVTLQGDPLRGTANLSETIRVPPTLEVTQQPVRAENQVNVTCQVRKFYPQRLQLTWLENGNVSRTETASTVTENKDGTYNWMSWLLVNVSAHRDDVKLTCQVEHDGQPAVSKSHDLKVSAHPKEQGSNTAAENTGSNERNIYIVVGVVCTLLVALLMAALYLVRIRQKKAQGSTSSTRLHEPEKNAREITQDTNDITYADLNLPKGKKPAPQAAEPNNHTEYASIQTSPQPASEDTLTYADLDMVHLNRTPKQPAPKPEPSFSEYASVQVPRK
T1 sequence (Q08722 whole entry, looked up): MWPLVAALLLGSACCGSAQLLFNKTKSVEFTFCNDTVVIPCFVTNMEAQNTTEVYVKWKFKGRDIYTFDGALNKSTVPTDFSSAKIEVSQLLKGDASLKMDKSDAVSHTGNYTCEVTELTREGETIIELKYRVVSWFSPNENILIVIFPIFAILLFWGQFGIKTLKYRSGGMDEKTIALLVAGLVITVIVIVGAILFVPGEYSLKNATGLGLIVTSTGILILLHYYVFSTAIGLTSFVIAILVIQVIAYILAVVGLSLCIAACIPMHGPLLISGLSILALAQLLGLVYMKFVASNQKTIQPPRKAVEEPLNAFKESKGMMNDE
Sequence of Atrial natriuretic peptide receptor 2 (Homo sapiens) (P20594 whole entry, looked up): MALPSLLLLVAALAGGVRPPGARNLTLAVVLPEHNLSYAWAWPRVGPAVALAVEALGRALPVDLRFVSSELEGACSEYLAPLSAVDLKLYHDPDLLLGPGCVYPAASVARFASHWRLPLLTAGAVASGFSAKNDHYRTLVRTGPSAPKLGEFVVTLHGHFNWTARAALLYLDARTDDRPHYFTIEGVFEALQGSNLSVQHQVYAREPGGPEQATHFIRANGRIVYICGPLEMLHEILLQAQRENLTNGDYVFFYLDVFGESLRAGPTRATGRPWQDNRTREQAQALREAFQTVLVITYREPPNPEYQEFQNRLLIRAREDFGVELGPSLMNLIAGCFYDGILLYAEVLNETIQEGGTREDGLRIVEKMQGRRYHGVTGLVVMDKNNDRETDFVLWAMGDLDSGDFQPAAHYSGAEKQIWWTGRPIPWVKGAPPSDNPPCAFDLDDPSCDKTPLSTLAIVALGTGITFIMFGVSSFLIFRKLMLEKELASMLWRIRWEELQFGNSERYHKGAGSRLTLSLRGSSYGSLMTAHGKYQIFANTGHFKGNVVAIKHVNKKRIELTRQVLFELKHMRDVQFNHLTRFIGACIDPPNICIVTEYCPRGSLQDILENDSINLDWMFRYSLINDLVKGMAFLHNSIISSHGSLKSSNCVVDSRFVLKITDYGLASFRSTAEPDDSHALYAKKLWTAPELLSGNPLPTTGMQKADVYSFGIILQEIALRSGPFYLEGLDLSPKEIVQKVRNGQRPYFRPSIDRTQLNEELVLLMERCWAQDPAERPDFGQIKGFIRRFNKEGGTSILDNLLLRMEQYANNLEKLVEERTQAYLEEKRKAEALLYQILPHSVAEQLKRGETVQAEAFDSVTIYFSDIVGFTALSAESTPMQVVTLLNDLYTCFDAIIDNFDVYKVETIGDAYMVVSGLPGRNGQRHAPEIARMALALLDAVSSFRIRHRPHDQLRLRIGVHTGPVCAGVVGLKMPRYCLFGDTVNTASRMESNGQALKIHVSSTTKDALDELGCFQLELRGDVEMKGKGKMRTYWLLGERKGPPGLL
Sequence of Nucleoprotein (Lymphocytic choriomeningitis virus (strain Armstrong)) (P09992 whole entry, looked up): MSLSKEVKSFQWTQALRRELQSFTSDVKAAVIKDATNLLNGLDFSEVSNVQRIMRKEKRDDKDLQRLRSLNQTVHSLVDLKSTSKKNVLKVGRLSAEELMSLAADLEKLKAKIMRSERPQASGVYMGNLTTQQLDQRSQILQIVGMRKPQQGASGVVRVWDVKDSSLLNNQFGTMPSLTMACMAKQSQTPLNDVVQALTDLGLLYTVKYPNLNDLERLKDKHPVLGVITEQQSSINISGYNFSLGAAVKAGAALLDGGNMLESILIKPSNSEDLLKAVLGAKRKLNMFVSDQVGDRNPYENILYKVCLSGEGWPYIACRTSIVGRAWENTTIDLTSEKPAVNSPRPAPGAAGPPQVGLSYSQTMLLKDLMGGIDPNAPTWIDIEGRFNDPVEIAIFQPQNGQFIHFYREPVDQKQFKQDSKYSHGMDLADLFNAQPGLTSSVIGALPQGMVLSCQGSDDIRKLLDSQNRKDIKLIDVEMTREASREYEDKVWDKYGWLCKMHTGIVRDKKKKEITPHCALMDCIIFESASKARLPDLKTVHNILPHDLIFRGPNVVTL
Sequence of Parathyroid hormone/parathyroid hormone-related peptide receptor (Homo sapiens) (Q03431 whole entry, looked up): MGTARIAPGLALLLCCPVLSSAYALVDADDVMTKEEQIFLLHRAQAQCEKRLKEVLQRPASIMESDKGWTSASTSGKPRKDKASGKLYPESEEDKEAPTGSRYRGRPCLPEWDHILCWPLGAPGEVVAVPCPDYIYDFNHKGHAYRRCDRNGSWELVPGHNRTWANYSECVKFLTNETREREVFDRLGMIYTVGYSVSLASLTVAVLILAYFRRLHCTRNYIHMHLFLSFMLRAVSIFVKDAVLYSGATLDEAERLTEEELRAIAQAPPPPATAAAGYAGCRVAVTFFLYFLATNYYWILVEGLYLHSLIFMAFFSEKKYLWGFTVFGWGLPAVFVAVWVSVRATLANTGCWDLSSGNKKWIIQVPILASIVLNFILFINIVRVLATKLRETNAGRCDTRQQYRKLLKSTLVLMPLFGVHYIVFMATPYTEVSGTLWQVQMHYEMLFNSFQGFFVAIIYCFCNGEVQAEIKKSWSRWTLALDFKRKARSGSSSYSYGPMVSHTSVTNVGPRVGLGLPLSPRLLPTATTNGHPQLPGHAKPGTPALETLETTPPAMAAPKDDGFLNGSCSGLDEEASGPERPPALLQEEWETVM

O=c1[nH]oc2c1CCNC2
inactive: Potency [1] | outcome [2] | outcome [3] | outcome [4] | outcome [5] | outcome [6] | outcome [7] | outcome [8] | outcome [9] | Potency [10] | Potency [11] | Potency [12] | Potency [13] | Potency [14] | Potency [15] | Potency [16] | Potency [17] | Potency [18] | Potency [19]

CCC1(c2ccc(N)cc2)CCC(=O)NC1=O (configuration not stated)
inactive: Potency [1] | outcome [2] | outcome [3] | outcome [4] | outcome [5] | outcome [6] | outcome [7] | outcome [8] | outcome [9] | Potency [10] | Potency [11] | Potency [12] | Potency [13] | Potency [14] | Potency [15] | Potency [16] | Potency [17] | Potency [20] | Potency [18] | Potency [19]

COc1ccc2c(c1)C13CCCC[C@@H]1C(C2)N(C)CC3 (some centres not stated)
inactive: Potency [1]

COC(=O)C(Cl)C(=O)OC
inactive: Potency [1] | outcome [5] | Potency [10] | Potency [11] | Potency [12] | Potency [13] | Potency [14] | Potency [15] | Potency [16] | Potency [17] | Potency [20] | Potency [18] | Potency [19]

CN=C1CN(O)C(c2ccccc2)=c2cc(Cl)ccc2=N1
inactive: Potency [1]

CC(C)c1cccc(C(C)C)c1O
inactive: Potency [1] | outcome [2] | outcome [3] | outcome [4] | outcome [5] | outcome [6] | outcome [7] | outcome [8] | outcome [9] | Potency [10] | Potency [11] | Potency [12] | Potency [13] | Potency [14] | Potency [15] | Potency [16] | Potency [17] | Potency [20] | Potency [18] | Potency [19]

COP(=S)(OC)Oc1ccc(S(=O)(=O)N(C)C)cc1
inactive: Potency [1] | outcome [5] | Potency [10] | Potency [11] | Potency [12] | Potency [13] | Potency [14] | Potency [15] | Potency [16] | Potency [17] | Potency [20] | Potency [18] | Potency [19]

Nc1ccc([As](=O)(O)O)cc1
inactive: Potency [1] | outcome [5] | Potency [10] | Potency [11] | Potency [12] | Potency [13] | Potency [14] | Potency [15] | Potency [16] | Potency [17] | Potency [20] | Potency [18] | Potency [19]

O=C1c2ccccc2C(=O)c2ccccc21
inactive: Potency [1] | outcome [5] | Potency [10] | Potency [11] | Potency [12] | Potency [13] | Potency [14] | Potency [15] | Potency [16] | Potency [17] | Potency [20] | Potency [18] | Potency [19]

COc1ccc2c(c1OC)C(=O)O[C@H]2[C@@H]1c2cc3c(cc2CCN1C)OCO3
inactive: Potency [1] | outcome [2] | outcome [3] | outcome [4] | outcome [5] | outcome [6] | outcome [7] | outcome [8] | outcome [9] | Potency [10] | Potency [11] | Potency [12] | Potency [13] | Potency [14] | Potency [15] | Potency [16] | Potency [17] | Potency [18] | Potency [19]

CC(C)N(CCC(C(N)=O)(c1ccccc1)c1ccccn1)C(C)C (configuration not stated)
inactive: Potency [1] | outcome [2] | outcome [3] | outcome [4] | outcome [5] | outcome [6] | outcome [7] | outcome [8] | outcome [9] | Potency [10] | Potency [11] | Potency [12] | Potency [13] | Potency [14] | Potency [15] | Potency [16] | Potency [17] | Potency [20] | Potency [18] | Potency [19]

Cc1ncsc1CCCl
inactive: Potency [1] | outcome [2] | outcome [3] | outcome [4] | outcome [5] | outcome [6] | outcome [7] | outcome [8] | outcome [9] | Potency [10] | Potency [11] | Potency [12] | Potency [13] | Potency [14] | Potency [15] | Potency [16] | Potency [17] | Potency [20] | Potency [18] | Potency [19]

CCCCC/C=C\C/C=C\C/C=C\C/C=C\CCCC(=O)NCC(=O)O
inactive: activity change, negative = cytotoxicity [1] 0.883% [at 5.11 µM] | outcome [2] | outcome [3] | outcome [4] | outcome [5] | outcome [9] | Potency [10] | Potency [11] | Potency [12] | Potency [13] | Potency [14] | Potency [15] | Potency [16] | Potency [17] | Potency [18]

O=C1Nc2ccc(Cl)cc2C(c2ccccc2Cl)=NC1O (configuration not stated)
inactive: Potency [1]

CN1C(=O)CCS(=O)(=O)C1c1ccc(Cl)cc1 (configuration not stated)
inactive: Potency [1] | outcome [2] | outcome [3] | outcome [4] | outcome [5] | outcome [6] | outcome [7] | outcome [8] | outcome [9] | Potency [10] | Potency [11] | Potency [12] | Potency [13] | Potency [14] | Potency [15] | Potency [16] | Potency [17] | Potency [20] | Potency [18] | Potency [19]

C=CCN1C[C@H](C)N([C@H](c2ccc(C(=O)N(CC)CC)cc2)c2cccc(OC)c2)C[C@H]1C
inactive: activity change, negative = cytotoxicity [1] -6.15% [at 9.29 µM] | outcome [5] | Potency [10] | Potency [11] | Potency [12] | Potency [13] | Potency [14] | Potency [15] | Potency [16] | Potency [17] | Potency [20] | Potency [18] | Potency [19]

C=CCC1([C@H](C)CCC)C(=O)NC(=O)NC1=O
inactive: Potency [1] | outcome [5] | Potency [10] | Potency [11] | Potency [12] | Potency [13] | Potency [14] | Potency [15] | Potency [16] | Potency [17] | Potency [20] | Potency [18] | Potency [19]

CCN[C@H](C)Cc1cccc(C(F)(F)F)c1
inactive: Potency [1] | outcome [5] | Potency [10] | Potency [11] | Potency [12] | Potency [13] | Potency [14] | Potency [15] | Potency [16] | Potency [17] | Potency [20] | Potency [18] | Potency [19]
